Screen size: about 53,000 compounds; about 900 (1.7%) showed an effect of 50% or more. The sample holds strong results, similar compounds and a random draw of the others, so the mix is not that of the screen.

This assay has as its system Mycobacterium tuberculosis. Put plainly: Cornell - Phenotypic assay to identify agents that inhibit growth of Mycobacterium tuberculosis. In kind it is functional. Details: scale not given: direction of the effect not stated beside the values. The conditions noted are these: 10 mM as filed; unlikely as a test dose.
In the case of `CN(C)C(=O)c1cnc2n1CCN(Cc1ccsc1)C2.O=C(O)C(F)(F)F`, the “Percent Effect” value is given as 1.254%.

In the case of `CC(C)c1nc(C2CCCN2CCCc2nc3ccccc3o2)no1` (stereo unspecified), the “Percent Effect” value is 73.44%.

With `CN(C)CCNC(=O)CC1CCN(c2cccnn2)CC1`, the “Percent Effect” value came to 8.308%.

As to `Cc1cc(NC(=O)Cc2ccccc2O)c[nH]c1=O`, the “Percent Effect” value is 77.58%.

On to `Cc1ccccc1C(=O)N1CC[C@H](O)[C@@H](N2CCOCC2)CC1`, for which the “Percent Effect” value was 45.8%.

For the compound `Cn1cccc1C(CNC(=O)COc1ccc(Cl)cc1Cl)N1CCCC1` (stereo unspecified), the “Percent Effect” value was 27.47%.

With `Cc1nc(Nc2nncs2)cc(C2CCCN2C)n1` (stereo unspecified), the “Percent Effect” value is listed as -51.01%.

With `Cc1nc(N)sc1C(=O)N1Cc2ccccc2OC2(CCOCC2)C1`, the “Percent Effect” value is listed as -56.78%.

Consider `COCc1nc(CNc2cccc(-c3csc(C)n3)c2)cs1`, for which the “Percent Effect” value came out at 38.18%.

Take `CCCn1nnnc1CN(C)C(C)c1ccc(C)cc1` (stereo unspecified): the “Percent Effect” value is reported as 18.09%.

On to `CCc1cccc(OCCN(C)C(=O)c2ccccc2NCC(=O)O)c1`, for which the “Percent Effect” value was 10.74%.

For the compound `O=C1NC[C@]2(CC[C@@H](C(=O)N3CCCC(O)C3)CC2)Oc2ccccc21` (stereo partly specified), the “Percent Effect” value is reported as -1.738%.

For the compound `CN(CCc1ccncc1)c1cnn(C)c(=O)c1Br`, the “Percent Effect” value came out at -2.68%.

`CCc1cnc(CN(C)C2CCN(CC3CCN(C(C)=O)CC3)C2)o1` (stereo unspecified): the “Percent Effect” value is listed as 6.622%.

As to `Cc1nc(N2CCCC2)nc2c1CCN(Cc1ccoc1)CC2.O=C(O)C(F)(F)F`, the “Percent Effect” value is listed as 56.27%.

With `Cc1cc(CNC(=O)NC(C)c2ccc(N3CCOCC3)cc2)no1` (stereo unspecified), the “Percent Effect” value is listed as -27.63%.

For the compound `COC(=O)N1CCC(Nc2ccc(C#N)c(Cl)c2)C1` (stereo unspecified), the “Percent Effect” value was determined as 66.83%.

On to `CCc1cc(-c2ccnc3c2ccn3C)nc(N2CCOCC2)n1`, for which the “Percent Effect” value came out at 3.05%.

`COc1cccc(CNCc2ccccc2Cl)c1O`: the “Percent Effect” value came out at -0.8125%.

For `Cc1ncc(C(=O)NCCNC(=O)c2ccccc2)s1`, the “Percent Effect” value is listed as -13.65%.

As for `COc1ccccc1CNC(=O)CN(C)C(C)c1ccncn1` (stereo unspecified), the “Percent Effect” value is on record as 1.408%.

Regarding `COc1ccc(OCc2cc(C(=O)N3CCOCC3)n[nH]2)c(Cl)c1`, the “Percent Effect” value is reported as 19.45%.

Regarding `CNc1cc(CCNC(=O)C2CCCC2)nc(-c2ccccn2)n1`, the “Percent Effect” value was 52.1%.

In the case of `CNCCCNc1nc(C2CCCC2)nc2c1cnn2C`, the “Percent Effect” value is 15.27%.

Take `CC(C)(C)n1cc(NC(=O)C2CN(Cc3ccccc3)CCO2)cn1` (stereo unspecified): the “Percent Effect” value is listed as 19.34%.

Take `COc1ccc(-c2cn([C@H](CO)CC(C)C)nn2)cn1`: the “Percent Effect” value is on record as 26.72%.

With `COc1ccc(N2CCC(NC(=O)c3sccc3C)CC2)cc1`, the “Percent Effect” value amounted to -7.923%.

`CCCN(C(=O)c1cnccn1)c1nc2c(s1)CCc1c-2cnn1C`: the “Percent Effect” value worked out at 25.49%.

Consider `CCC(CO)N(Cc1cccnc1)C(=O)c1ccncc1F` (stereo unspecified), for which the “Percent Effect” value is recorded as 1.978%.

In the case of `O=C(NCC1CCCO1)c1cc(-c2ccc3c(c2)CCO3)n[nH]1` (stereo unspecified), the “Percent Effect” value is reported as -17.9%.

For `O=C1CN([C@@H]2CC[C@@H](NS(=O)(=O)c3ccc(F)cc3)[C@H]2O)CCN1`, the “Percent Effect” value was 42.43%.

Turning to `Cc1ccc(S(=O)(=O)Nc2ccc(-n3cccc3C(=O)O)c(C)c2)s1`, the “Percent Effect” value is listed as 77.19%.

Take `CCCN(CC(F)(F)F)S(=O)(=O)c1cc(C(N)=O)n(C)c1`: the “Percent Effect” value was found to be -26.73%.

Regarding `COc1cccc(C2SCC(=O)Nc3ccsc32)c1OC` (stereo unspecified), the “Percent Effect” value was determined as 25.58%.

`CCn1ccc(NS(=O)(=O)c2cccc(COC)c2)n1`: the “Percent Effect” value turned out to be -1.872%.

On to `Cc1cc(C(=O)N2CC[C@H]3[C@@H]2CCC(=O)N3c2ccccc2)no1`, for which the “Percent Effect” value is listed as 0.08428%.

With `O=C(NCc1ccccc1)[C@H]1C[C@@H]2CN(C(=O)NC3CCCC3)C[C@H]1O2`, the “Percent Effect” value was found to be -33.72%.

Turning to `CCC(CN1CCCCC1)NC(=O)C1(c2cccc(F)c2)CC1.O=C(O)CC(O)(CC(=O)O)C(=O)O` (stereo unspecified), the “Percent Effect” value is on record as 45.73%.

Consider `Cc1nc2c(Nc3cccc(C#N)c3)nc(N)nc2n1C`, for which the “Percent Effect” value is given as 106.8%.

Take `NC(=O)NC(=O)CCN(Cc1ccccc1)CC1CCOCC1`: the “Percent Effect” value was determined as 53.84%.

In the case of `CCS(=O)(=O)Nc1ccn(Cc2cccc(F)c2)n1`, the “Percent Effect” value came to -38.51%.

With `NC(=O)C1CCN(C(=O)CCSCc2ccc(Cl)c(Cl)c2)CC1`, the “Percent Effect” value amounted to 42.57%.

With `CC(C)c1nnc(CN(C)Cc2ccccc2-c2ccccc2)o1`, the “Percent Effect” value turned out to be 60.67%.

In the case of `CN(C)CCNCCC(c1ccccc1)C1CCOC(C)(C)C1.O=C(O)C(=O)O` (stereo unspecified), the “Percent Effect” value is 21.42%.

For `CNc1nc2c(s1)C(c1c(F)cccc1Cl)CC(=O)N2` (stereo unspecified), the “Percent Effect” value is listed as 108%.

Consider `Cc1cc(O)cc(=O)n1CCCC(=O)Nc1n[nH]c2ccccc12`, for which the “Percent Effect” value amounted to 81.79%.

`CCNc1ncc(C(=O)NCc2cccc(OC(F)(F)F)c2)cn1`: the “Percent Effect” value stood at 27.01%.

`CC(=O)NCC(=O)N1Cc2nccn2CC(Cn2cccn2)C1` (stereo unspecified): the “Percent Effect” value turned out to be 8.126%.

For `O=C(Nc1cccnc1)[C@H]1C[C@H]2OCC[C@H]2N(Cc2ccc(F)cc2)C1.O=C(O)C(F)(F)F.O=C(O)C(F)(F)F`, the “Percent Effect” value is 11.11%.

Regarding `c1cc(CNc2ncc(-c3cnccn3)c(C3CC3)n2)ccn1`, the “Percent Effect” value is given as -5.136%.

Turning to `Nc1cc(N2CCOCC(Cc3ccc4[nH]ccc4c3)C2)ncn1` (stereo unspecified), the “Percent Effect” value is given as 103.2%.

`CNC(=O)c1cc(NC(=O)Nc2cnn(CC(C)C)c2)ccc1F`: the “Percent Effect” value is given as 69.74%.

As to `Cc1cc(N2CCOCC(Cc3ccc4[nH]ccc4c3)C2)ncn1` (stereo unspecified), the “Percent Effect” value was 26.85%.

`Cn1cc(CC(=O)N2CCCC(c3cc(C(F)(F)F)[nH]n3)C2)cn1` (stereo unspecified): the “Percent Effect” value is reported as -14.78%.

As to `O=C(O)C(F)(F)F.O=C(c1ccc(F)cc1)N1C[C@@H]2CCN(c3cccnc3)C[C@@H]2C1`, the “Percent Effect” value is -2.234%.

On to `CCC(C(=O)Nc1ccc2cn(CC)nc2c1)N1CCCC1=O` (stereo unspecified), for which the “Percent Effect” value was determined as 13.02%.

These data come from ChEMBL document CHEMBL3988442, “University of Dundee, Small-Polar-MMV Screening Library” (2021).
